Measured values from article PMC11062922 (Nature Chemical Biology, 2023).
Like-named read-outs stand apart in the source and are kept apart here.

Columns and labels:
Design in all cases: species or system human, MV4-11 + K-562 + COLO205 + SK-N-BE2 + OVCAR-8
ATM = settings: read-out: apparent Kd, compound concentrations: 100 nM and 1000 nM (sheet 'Samples'), n = 1
ATR = settings: read-out: apparent Kd; compound concentrations: 100 nM and 1000 nM (sheet 'Samples'), CATDS: 8.9801947735964505E-2; n = 1
DJA1 = test system: T1, DJA1; settings: read-out: apparent Kd; compound concentrations: 100 nM and 1000 nM (sheet 'Samples'), CATDS: 8.0242865429316204E-2; n = 1
T1 construct: gene DNAJA1

MTOR = settings: read-out: apparent Kd; compound concentrations: 100 nM and 1000 nM (sheet 'Samples'), CATDS: 0.10171258605148099; n = 1
NLK = settings: read-out: apparent Kd; compound concentrations: 100 nM and 1000 nM (sheet 'Samples'), CATDS: 7.3825275535159302E-2; n = 1
PIK3C2A = settings: read-out: apparent Kd; compound concentrations: 100 nM and 1000 nM (sheet 'Samples'), CATDS: 6.5272193721358701E-2; n = 1
PIK3CA = settings: read-out: apparent Kd; compound concentrations: 100 nM and 1000 nM (sheet 'Samples'), CATDS: 0.22105458504596001; n = 1
PRKAG2 = settings: read-out: apparent Kd; compound concentrations: 100 nM and 1000 nM (sheet 'Samples'), CATDS: 7.5904360676084706E-2; n = 1
PTK6 = settings: read-out: apparent Kd; compound concentrations: 100 nM and 1000 nM (sheet 'Samples'), CATDS: 7.5402432247591605E-2; n = 1
RAB14 = settings: read-out: apparent Kd; compound concentrations: 100 nM and 1000 nM (sheet 'Samples'), CATDS: 6.8441155991484606E-2; n = 1
STK16 = settings: read-out: apparent Kd; compound concentrations: 100 nM and 1000 nM (sheet 'Samples'), CATDS: 0.118413696953623; n = 1
CDC7 = settings: read-out: apparent Kd; compound concentrations: 100 nM and 1000 nM (sheet 'Samples'), CATDS: 6.3073958864856297E-2; n = 1
CDK16 = settings: read-out: apparent Kd, n = 1
CDK2 = settings: read-out: apparent Kd; compound concentrations: 100 nM and 1000 nM (sheet 'Samples'), CATDS: 0.141708067448752; n = 1
CDKL5 = settings: read-out: apparent Kd, n = 1
CLK2 = settings: read-out: apparent Kd; compound concentrations: 100 nM and 1000 nM (sheet 'Samples'), CATDS: 8.0907286547203805E-2; n = 1
CLK4 = settings: read-out: apparent Kd; compound concentrations: 100 nM and 1000 nM (sheet 'Samples'), CATDS: 8.1638299421732605E-2; n = 1
CSNK2A1;CSNK2A3 = settings: read-out: apparent Kd; compound concentrations: 100 nM and 1000 nM (sheet 'Samples'), CATDS: 6.6778954653333403E-2; n = 1
CSNK2A2 = settings: read-out: apparent Kd; compound concentrations: 100 nM and 1000 nM (sheet 'Samples'), CATDS: 7.8455201722788401E-2; n = 1
GSK3A = settings: read-out: apparent Kd, n = 1
GSK3B = settings: read-out: apparent Kd, n = 1
ICK = settings: read-out: apparent Kd, n = 1
AKT3 = settings: read-out: apparent Kd; compound concentrations:100 nM and 1000 nM (sheet 'Samples'); n = 1
CDK17 = settings: read-out: apparent Kd; compound concentrations:100 nM and 1000 nM (sheet 'Samples'); n = 1
CDK6 = settings: read-out: apparent Kd; compound concentrations:100 nM and 1000 nM (sheet 'Samples'); n = 1
CDK9 = settings: read-out: apparent Kd; compound concentrations:100 nM and 1000 nM (sheet 'Samples'); n = 1
PIM2 = settings: read-out: apparent Kd; compound concentrations:100 nM and 1000 nM (sheet 'Samples'); n = 1
RIOK2 = settings: read-out: apparent Kd; compound concentrations:100 nM and 1000 nM (sheet 'Samples'); n = 1
AXL = settings: read-out: apparent Kd; compound concentrations:100 nM and 1000 nM (sheet 'Samples'); n = 1
ERBB3 = settings: read-out: apparent Kd; compound concentrations:100 nM and 1000 nM (sheet 'Samples'); n = 1
MAP3K1 = settings: read-out: apparent Kd; compound concentrations:100 nM and 1000 nM (sheet 'Samples'); n = 1
RET = settings: read-out: apparent Kd; compound concentrations:100 nM and 1000 nM (sheet 'Samples'); n = 1
ZAK = settings: read-out: apparent Kd; compound concentrations:100 nM and 1000 nM (sheet 'Samples'); n = 1
BMP2K = settings: read-out: apparent Kd; compound concentrations: 100 nM and 1000 nM (sheet 'Samples'), CATDS: 0.25599665936716798; n = 1
FN3KRP = settings: read-out: apparent Kd; compound concentrations: 100 nM and 1000 nM (sheet 'Samples'), CATDS: 0.244187637168161; n = 1
MAP3K5 = settings: read-out: apparent Kd; compound concentrations: 100 nM and 1000 nM (sheet 'Samples'), CATDS: 0.21983206185326901; n = 1
PDXK = settings: read-out: apparent Kd; compound concentrations: 100 nM and 1000 nM (sheet 'Samples'), CATDS: 0.28989199258806803; n = 1
[1] = compound concentrations:100 nM and 1000 nM (sheet 'Samples')

Q: How did the potency estimated from few doses (ATM; CATDS: 0.213303269988698) turn out when `Fc1ccc(-c2ncn(CCCN3CCOCC3)c2-c2ccccn2)cc1` [SB-211742] was run?
A: 0.181 µM

Q: What about the potency estimated from few doses (ATR) of the same compound?
A: 0.854 µM

Q: And the potency estimated from few doses (DJA1)?
A: 1.13 µM

Q: And the potency estimated from few doses (MTOR)?
A: 0.648 µM

Q: And the potency estimated from few doses (NLK)?
A: 1.42 µM

Q: And the potency estimated from few doses (PIK3C2A)?
A: 2.11 µM

Q: What about the potency estimated from few doses (PIK3CA) of the same compound?
A: 0.172 µM

Q: And the potency estimated from few doses (PRKAG2)?
A: 1.31 µM

Q: And the potency estimated from few doses (PTK6)?
A: 1.33 µM

Q: And the potency estimated from few doses (RAB14)?
A: 1.79 µM

Q: And the potency estimated from few doses (STK16)?
A: 0.479 µM

Q: How did the potency estimated from few doses (ATM; CATDS: 1) turn out when `O=C1NC(=O)C(N2CCc3ccccc32)=C1c1ccc(Cl)cc1` [SB-333612] was run?
A: 0.265 µM

Q: For `NS(=O)(=O)c1ccc(N/N=C2\C(=O)Nc3ccc(C(=O)NCCCn4ccnc4)cc32)cc1` [GW290597X], which potency estimated from few doses (ATM; CATDS: 0.20887249405767599) is on record?
A: 0.232 µM

Q: What about the potency estimated from few doses (CDC7) of the same compound?
A: 2.22 µM

Q: And the potency estimated from few doses (CDK16; compound concentrations: 100 nM and 1000 nM (sheet 'Samples'), CATDS: 0.118346075913056)?
A: 0.55 µM

Q: What about the potency estimated from few doses (CDK2) of the same compound?
A: 0.409 µM

Q: What about the potency estimated from few doses (CDKL5; compound concentrations: 100 nM and 1000 nM (sheet 'Samples'), CATDS: 6.5208173112241197E-2) of the same compound?
A: 2.01 µM

Q: And the potency estimated from few doses (CLK2)?
A: 1.15 µM

Q: What about the potency estimated from few doses (CLK4) of the same compound?
A: 1.13 µM

Q: What about the potency estimated from few doses (CSNK2A1;CSNK2A3) of the same compound?
A: 1.87 µM

Q: And the potency estimated from few doses (CSNK2A2)?
A: 1.24 µM

Q: And the potency estimated from few doses (GSK3A; compound concentrations: 100 nM and 1000 nM (sheet 'Samples'), CATDS: 7.3699312386452706E-2)?
A: 1.44 µM

Q: What about the potency estimated from few doses (GSK3B; compound concentrations: 100 nM and 1000 nM (sheet 'Samples'), CATDS: 7.1527025569737807E-2) of the same compound?
A: 1.55 µM

Q: What about the potency estimated from few doses (ICK; compound concentrations: 100 nM and 1000 nM (sheet 'Samples'), CATDS: 7.9134779366863195E-2) of the same compound?
A: 1.21 µM

Q: `CN1CCC(C(=O)Nc2n[nH]c3nc(-c4ccc(O)cc4)c(Br)cc23)CC1` [SB-732881] was tested. Which potency estimated from few doses (AKT3) did it give?
A: 1.64 µM

Q: And the potency estimated from few doses (CDK16; [1])?
A: 0.565 µM

Q: What about the potency estimated from few doses (CDK17) of the same compound?
A: 0.914 µM

Q: What about the potency estimated from few doses (CDK6) of the same compound?
A: 1.48 µM

Q: What about the potency estimated from few doses (CDK9) of the same compound?
A: 0.4 µM

Q: What about the potency estimated from few doses (CDKL5; [1]) of the same compound?
A: 0.852 µM

Q: What about the potency estimated from few doses (GSK3A; [1]) of the same compound?
A: 0.00334 µM

Q: And the potency estimated from few doses (GSK3B; [1])?
A: 0.0104 µM

Q: And the potency estimated from few doses (ICK; [1])?
A: 1.23 µM

Q: And the potency estimated from few doses (PIM2)?
A: 1.66 µM

Q: What about the potency estimated from few doses (RIOK2) of the same compound?
A: 2.21 µM

Q: Which potency estimated from few doses (AXL) does the source give for `Cl.O=C(Nc1ccc(Oc2ccc3[nH]c(NC(=O)c4ccco4)nc3c2)cc1)Nc1cc(C(F)(F)F)ccc1F` [GW683134A_KCGS] here?
A: 1.64 µM

Q: And the potency estimated from few doses (ERBB3)?
A: 1.13 µM

Q: What about the potency estimated from few doses (MAP3K1) of the same compound?
A: 2 µM

Q: And the potency estimated from few doses (RET)?
A: 0.498 µM

Q: And the potency estimated from few doses (ZAK)?
A: 2.15 µM

Q: `c1ccc(-c2ccnc3[nH]ccc23)cc1` [SB-693578] was tested. Which potency estimated from few doses (BMP2K) did it give?
A: 1.68 µM

Q: What about the potency estimated from few doses (FN3KRP) of the same compound?
A: 1.85 µM

Q: What about the potency estimated from few doses (MAP3K5) of the same compound?
A: 2.33 µM

Q: What about the potency estimated from few doses (PDXK) of the same compound?
A: 1.33 µM
